Tested on: Human papillomavirus type 1a protein E7 (residues 44-93)
Experiment: HPV1a E7 fragment binders on microarrays, primary screen, biochemical, small-molecule microarray, residues 44-93, 635 nm fluorescence (AID 1108);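 note: E7 fragment applied at 1 µg/mL in TBST for 1 h at 4 C; score combines spot fluorescence with its signal to noise ratio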
Conditions: small-molecule microarray binding, fluorescence 635 nm; higher = more signal

| SMILES | composite z-score |
| --- | --- |
| COC(=O)[C@H](C)NC(=O)CCC1CC(OC(=O)NCCc2ccc(F)cc2)CC2(CCCC(COC(=O)NCCc3ccc(Cl)cc3)O2)O1 (some centres not stated) | 1.29 |
| C=COC[C@H]1CN2[C@@H](CC[C@@H](C)[C@@H]2c2ccc(Br)cc2)C(=O)O1 | 0.864 |
| CN1C(=O)C2C=CC(C(O)c3ccc(Br)cc3)N(N(c3ccccc3)c3ccccc3)C2C1=O (configuration not stated) | 0.962 |
| COC(=O)[C@H](C)NC(=O)[C@@H](C)CO | 1.25 |
| O=C1[C@H]2[C@H]3[C@H](O)[C@H](O)CC(=NOCc4ccccc4)[C@@H]3CC[C@H]2C(=O)N1Cc1ccccc1 | 0.813 |
| CC(C)[C@@H](OCc1ccccc1)[C@H](C)C=NOC[C@@H](C)[C@H](OCc1ccccc1)C(C)C | 0.255 |
| CCOC(=O)[C@H](Cc1ccccc1)NC(=O)CCC1CC(OC(=O)NCc2ccc3c(c2)OCO3)CC2(CCCC(COC(=O)NCC3CCCCC3)O2)O1 (some centres not stated) | 1.31 |
| COC(=O)[C@@H]1CC[C@H](C)[C@@H](c2ccc(C)cc2)N1C(=O)c1ccc(C=NOC[C@@H](O)COCc2ccco2)cc1 | -1.6 |
| Cc1cc2c(nc1C)CCCN2CC(O)CN1CCN(C)CC1 (configuration not stated) | 0.329 |
| C=C(CCCC)C(=O)CC[C@@H](OC(C)=O)c1cccc(OCCO)c1 | -0.701 |
| CCOC(=O)[C@H](Cc1ccccc1)NC(=O)CCC1CC(OC(=O)NCc2ccc3c(c2)OCO3)CC2(CCCC(COC(=O)NCC(c3ccccc3)c3ccccc3)O2)O1 (some centres not stated) | 1.39 |
| C#CCCCON=C1C[C@@H](O)[C@@H](O)[C@@H]2[C@@H]3C(=O)N(c4cccc(Oc5ccccc5)c4)C(=O)[C@@H]3CC[C@@H]12 | 1.3 |
